Source: PubChem BioAssay (NCI)
Compounds without any hit were thinned out: in the full panel of roughly 83,000, 20% have a hit.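 The endpoint reported here, percent growth, reads 100 for growth as untreated, 0 for no net growth and -100 for all cells dead.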 The source made the active and inactive calls. How the source made its calls: active means growth percent below 10; inactive means the rest.

Assays:
Assay in all cases: NCI-60 one-dose screen, 48 h (100 = growth as untreated, 0 = no growth, -100 = all killed)
Conditions in all cases: 10 µM unless noted
[1] = test system: RPMI-8226 leukemia
[2] = test system: OVCAR-8 ovarian
[3] = test system: OVCAR-5 ovarian
[4] = test system: OVCAR-4 ovarian
[5] = test system: SK-OV-3 ovarian
[6] = test system: IGROV1 ovarian
[7] = test system: OVCAR-3 ovarian
[8] = test system: HS 578T breast
[9] = test system: NCI/ADR-RES ovarian
[10] = test system: T-47D breast
[11] = test system: BT-549 breast
[12] = test system: MDA-MB-435 melanoma
[13] = test system: SW-620 colon
[14] = test system: MCF7 breast
[15] = test system: HCT-116 colon
[16] = test system: HCC-2998 colon
[17] = test system: KM12 colon

Measured: growth

C=CCn1c(SCC(=O)c2ccc(Br)cc2)nnc1-c1c[nH]c2ccccc12
inactive: [1] 98.8% | [2] 94.7% | [3] 96.8% | [4] 109% | [5] 113% | [6] 86.7% | [7] 110% | [8] 106% | [9] 98.8% | [10] 97% | [11] 106% | [12] 108% | [13] 110% | [14] 97.9% | [15] 93.5% | [16] 104% | [17] 102%

CCCC(=O)NC(c1ccc(N(CC)CC)cc1)c1cc(C)c2cccnc2c1O (stereo not given)
inactive: [1] 22.6% | [2] 20.5% | [3] 58% | [4] 40.3% | [5] 42% | [6] 14.1% | [7] 18.6% | [8] 50% | [10] 26.3% | [11] 29.9% | [12] 34.8% | [13] 31.4% | [14] 14.3% | [16] 33.9% | [17] 29.6%
active: [9] 6.31%

COc1ccccc1/C=C/C=N/NC1=NC2C(S1)N(C)C(=O)N2C (stereo not given)
active: [7] -12% | [8] 3.97% | [12] -57.1%
inactive: [1] 10.6% | [2] 31.1% | [3] 52.3% | [4] 72% | [5] 32.9% | [6] 46% | [9] 28.9% | [10] 31.2% | [11] 67.8% | [13] 20.9% | [15] 35.9% | [16] 68.3%

COC(=O)C(C)NS(=O)(=O)/N=C1\NC(=O)NC1=C(Cl)Cl (stereo not given)
inactive: [1] 104% | [2] 100% | [3] 98.8% | [4] 113% | [5] 119% | [6] 104% | [7] 117% | [8] 107% | [9] 105% | [10] 107% | [11] 109% | [12] 105% | [13] 124% | [14] 98% | [16] 113% | [17] 105%

O=C(CCN1C(=O)/C(=C/c2ccccc2F)SC1=S)N1CCOCC1
inactive: [1] 59.7% | [2] 99.6% | [3] 94.2% | [4] 99.1% | [5] 135% | [6] 61.9% | [7] 99.8% | [8] 101% | [9] 99.8% | [10] 59.3% | [11] 108% | [12] 80.8% | [13] 58.8% | [14] 30.1% | [16] 115% | [17] 80.8%

CC(C)(C)Nc1nc2c(OCCc3ccccc3)cccn2c1-c1ccc(Cl)cc1
active: [1] -16.1% | [7] 6.36% | [9] 4.99% | [10] 8.79% | [14] 0.0476%
inactive: [2] 26.3% | [3] 29.4% | [4] 18.2% | [5] 42.2% | [6] 23.8% | [8] 70.3% | [11] 47.7% | [12] 19.2% | [13] 41% | [16] 24.7%

O=C(c1ccc(O)cc1)C1[C@H](c2ccc(Cl)cc2)[C@@H](c2ccccc2)NC12C(=O)Nc1ccc(Cl)cc12 (stereo not given in full)
inactive: [1] 26.4% | [2] 47.7% | [3] 68.8% | [4] 47.1% | [5] 94.6% | [6] 38.9% | [7] 33.1% | [8] 60.5% | [9] 36.2% | [10] 31.4% | [11] 77.3% | [12] 39.6% | [13] 40.5% | [15] 14.5% | [16] 18% | [17] 24.4%

COc1cccc(OC)c1-c1nnn(C)c1C(=S)N1CCN(c2ccc([N+](=O)[O-])cc2Cl)CC1
inactive: [1] 77.5% | [2] 95.4% | [3] 91.6% | [4] 91.9% | [5] 110% | [6] 78.1% | [7] 112% | [8] 95% | [9] 93.6% | [10] 101% | [11] 91.7% | [12] 102% | [13] 101% | [14] 85.7% | [15] 88.2% | [16] 96.7% | [17] 108%

CCN1CCN(/C(=N\c2sc(-c3ccccc3)nc2-c2ccccc2)c2ccccc2)CC1
inactive: [1] 57.7% | [2] 97.1% | [3] 91.8% | [4] 31.8% | [5] 99.5% | [6] 92.9% | [7] 87.2% | [8] 92.2% | [9] 82.1% | [10] 63.7% | [11] 90.9% | [12] 88% | [13] 84.9% | [15] 62.4% | [16] 77.1% | [17] 59.8%

Fc1ccc(-c2cc3nc(C(Cl)Cl)nc(-c4ccc(Cl)cc4)n3n2)cc1
inactive: [1] 10.9% | [2] 19% | [6] 44.5% | [9] 20.3% | [10] 37.4% | [11] 72.4% | [12] 25.8% | [14] 16.5%
active: [3] -4.91% | [4] -9.93% | [5] -16.6% | [7] -31.9% | [8] 8.56% | [13] -13.1% | [16] -60.4% | [17] -17.1%
